Data taken from PubChem BioAssay (Tox21).
Inconclusive results are not listed. A call without a number means that no potency is given here. Activity calls are given as the source filed them. Unless noted, calls follow the shape of the dose curve; as a rule, active = well fitted curve in the direction sought with a large enough effect in the repeat runs; inconclusive = weak or mixed curves; inactive = no such curve, though single readings can be large; an effect the other way counts as inactive or inconclusive.

Experiments:
[1] = qHTS assay to identify small molecule agonists of the estrogen receptor alpha (ER-alpha) signaling pathway in the presence of an antagonist - cell viability counter screen (AID 1259386); conditions: VM7Luc4E2 viability, CellTiter-Fluor fluorescence, 22 h; series mostly up to 92.4 µM;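 also: cells exposed to compounds for 22 h at 37 °C before the viability read; nearly all actives have a fitted effect of over 30% in size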
Summary of the method: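 In this counter screen, compound effects on VM7Luc4E2 viability were tested in the presence of the antagonist ICI-182,780 at 10.0nM final. Compounds were dosed at 15 concentrations, exposure lasted 22hr, and the CellTiter-Fluor signal was read.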

[2] = biological target: Progesterone receptor (Homo sapiens) (UniProt P06401); assay: qHTS assay to identify small molecule antagonists of the progesterone receptor (PR) signaling pathway (AID 1346795; active = well fitted inhibition curve with a large enough effect in the signal ratio in the repeat runs, not every such curve was filed as active; the % refers to the signal ratio); conditions: PR-UAS-bla HEK293T, beta-lactamase FRET ratio, 16 h; series mostly up to 92.4 µM
Summary of the method: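 Fluorescence intensity measured 2 hr after adding beta-lactamase FRET substrate to PR-UAS-bla HEK293T cells that had been co-treated 16 hr with compound and 1 nM R5020 (final concentration) in 2% charcoal-stripped FBS.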

[3] = qHTS assay to identify small molecule antagonists of the progesterone receptor (PR) signaling pathway - cell viability counter screen (AID 1346798); conditions: PR-UAS-bla HEK293T viability, CellTiter-Glo luminescence, 16 h; series mostly up to 92.4 µM; also: nearly all actives have a fitted effect of over 50% in size
Summary of the method: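 CellTiter-Glo luminescence; PR-UAS-bla HEK293T, 3,000 cells/well; compound + R5020, 16 hr, 37C/5% CO2; 30 min RT before read.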

[4] = qHTS assay to identify small molecule antagonists of the TGF-beta/Smad signaling pathway - cell viability counter screen (AID 1346824); conditions: SBE-bla HEK293T viability, CellTiter-Glo luminescence; series mostly up to 76.8 µM; also: nearly all actives have a fitted effect of over 50% in size
Summary of the method: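 Cytotoxicity counter-screen run in the same wells as the beta-lactamase Smad reporter read: CellTiter-Glo luminescence after 30 min at room temperature. HEK 293T SBE-bla cells had 5 hr compound exposure at 37 C with TGF-beta1 (0.25 ng/mL stock).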

[5] = qHTS assay to identify small molecule agonists of the TGF-beta/Smad signaling pathway - cell viability counter screen (AID 1346829); conditions: SBE-bla HEK293T viability, CellTiter-Glo luminescence, 5 h; series mostly up to 76.8 µM; also: top concentration of the series differs between compounds; nearly all actives have a fitted effect of over 45% in size
Summary of the method: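 Compound-treated SBE-bla HEK 293T cells (5 hr, 37 C) were assessed for viability with CellTiter-Glo in parallel with the reporter read.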

[6] = qHTS assay to identify small molecule agonists of the TGF-beta/Smad signaling pathway (AID 1346859; active = well fitted activation curve with a large enough effect in the signal ratio in the repeat runs, not every such curve was filed as active; the % refers to the signal ratio); conditions: SBE-bla HEK293T, TGF-beta/Smad beta-lactamase reporter, 5 h; series mostly up to 76.8 µM
Summary of the method: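 After overnight seeding, SBE-bla HEK 293T cells are dosed with compounds in DMSO and kept 5 hr at 37 C, 5% CO2. LiveBLAzer-type FRET substrate is then applied for 2 hr at room temperature.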

[7] = biological target: Thyrotropin-releasing hormone receptor (Homo sapiens) (UniProt P34981); assay: qHTS assay to identify small molecule antagonists of the thyrotropin-releasing hormone receptor (TRHR) signaling pathway (AID 1346877; active = well fitted inhibition curve with a large enough effect in the repeat runs, not every such curve was filed as active); conditions: TRHR-HEK293, TRH-induced calcium fluorescence, antagonist mode; series mostly up to 51.3 µM
Summary of the method: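 Kinetic fluorescence (3 min, 1 s resolution) following stimulation with TRH at 1 nM final; HEK293 cells bearing human TRHR; 5 min compound preincubation at RT; concentration-response over 15 points, triplicates.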

[8] = biological target: Thyrotropin-releasing hormone receptor (Homo sapiens) (UniProt P34981); assay: qHTS assay to identify small molecule agonists of the thyrotropin-releasing hormone receptor (TRHR) signaling pathway (AID 1346891; calls by dose curve;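 also: HEK293 cells expressing TRHR with calcium dye readout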); conditions: TRHR-HEK293 calcium fluorescence, agonist mode; series mostly up to 57.6 µM
Summary of the method: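 Compounds were tested as agonists at 15 concentrations, in triplicate, on TRHR-Hek293 cells; calcium-sensitive dye fluorescence was recorded for 3 min following addition.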

[9] = qHTS assay to identify small molecule agonists of the progesterone receptor (PR) signaling pathway - cell viability counter screen (AID 1346799; calls by dose curve; also: nearly all actives have a fitted effect of over 45% in size; also: potency is read from the fitted curve at half-maximal effect); conditions: PR-UAS-bla HEK293T viability, CellTiter-Glo luminescence, 16 h; series mostly up to 92.4 µM
Summary of the method: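 In parallel with the beta-lactamase readout, cytotoxicity toward PR-UAS-bla HEK293T cells was measured by CellTiter-Glo luminescence following 16 hr compound incubation in 2% charcoal-stripped FBS medium.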

[10] = biological target: Progesterone receptor (Homo sapiens) (UniProt P06401); assay: qHTS assay to identify small molecule agonists of the progesterone receptor (PR) signaling pathway (AID 1346784; calls by dose curve; also: nearly all actives have a fitted effect of over 30% in size); conditions: PR-UAS-bla HEK293T, beta-lactamase FRET ratio, 16 h; series mostly up to 92.4 µM
Summary of the method: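 Fluorescence from LiveBLAzer B/G FRET substrate cleavage (2 hr, RT) reported PR activation in PR-UAS-bla HEK 293T cells treated 16 hr at 37C/5% CO2 with compounds; medium contained 2% charcoal-stripped FBS.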

Thyrotropin-releasing hormone receptor (Homo sapiens), sequence (P34981 whole entry, looked up): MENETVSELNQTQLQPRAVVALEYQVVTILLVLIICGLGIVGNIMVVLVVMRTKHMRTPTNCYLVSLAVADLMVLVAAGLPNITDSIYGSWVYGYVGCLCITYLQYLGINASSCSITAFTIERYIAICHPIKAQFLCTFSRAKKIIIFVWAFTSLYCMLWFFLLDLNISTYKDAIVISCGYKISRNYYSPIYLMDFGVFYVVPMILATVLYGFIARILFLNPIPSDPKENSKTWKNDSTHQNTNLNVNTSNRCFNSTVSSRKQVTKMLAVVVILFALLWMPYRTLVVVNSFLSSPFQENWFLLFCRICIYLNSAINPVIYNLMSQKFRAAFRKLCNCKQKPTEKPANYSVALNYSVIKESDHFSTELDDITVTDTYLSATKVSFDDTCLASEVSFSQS
Progesterone receptor (Homo sapiens), sequence (P06401 whole entry, looked up): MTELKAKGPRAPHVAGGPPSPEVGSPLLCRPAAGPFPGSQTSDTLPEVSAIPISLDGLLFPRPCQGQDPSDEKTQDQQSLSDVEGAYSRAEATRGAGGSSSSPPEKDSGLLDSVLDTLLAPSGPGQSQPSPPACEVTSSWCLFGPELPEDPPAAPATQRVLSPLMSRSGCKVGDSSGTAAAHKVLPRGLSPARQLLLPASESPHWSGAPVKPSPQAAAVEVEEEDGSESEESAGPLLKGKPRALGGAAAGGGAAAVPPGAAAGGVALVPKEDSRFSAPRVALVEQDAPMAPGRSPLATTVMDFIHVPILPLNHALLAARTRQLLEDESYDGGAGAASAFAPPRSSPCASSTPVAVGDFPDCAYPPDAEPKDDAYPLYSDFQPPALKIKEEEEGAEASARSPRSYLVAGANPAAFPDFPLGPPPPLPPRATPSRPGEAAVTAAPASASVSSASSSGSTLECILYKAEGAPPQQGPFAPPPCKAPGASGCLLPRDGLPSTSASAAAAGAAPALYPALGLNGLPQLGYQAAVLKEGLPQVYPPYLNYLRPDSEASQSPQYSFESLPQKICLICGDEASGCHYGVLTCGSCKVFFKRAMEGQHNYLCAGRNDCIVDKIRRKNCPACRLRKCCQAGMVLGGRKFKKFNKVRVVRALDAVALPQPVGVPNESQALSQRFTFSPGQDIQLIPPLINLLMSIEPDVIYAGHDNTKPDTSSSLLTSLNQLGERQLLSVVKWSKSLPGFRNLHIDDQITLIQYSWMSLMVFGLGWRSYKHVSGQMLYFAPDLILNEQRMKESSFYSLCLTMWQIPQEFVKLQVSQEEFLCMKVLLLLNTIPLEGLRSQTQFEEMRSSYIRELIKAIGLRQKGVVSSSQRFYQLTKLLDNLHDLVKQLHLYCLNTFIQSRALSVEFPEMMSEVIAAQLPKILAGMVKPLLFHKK

| Compound | Potency [1] | Potency [2] | Potency [3] | outcome [4] | outcome [5] | outcome [6] | outcome [7] | Potency [8] | Potency [9] | Potency [10] |
| --- | --- | --- | --- | --- | --- | --- | --- | --- | --- | --- |
| CCCCOCCOC(=O)CCCCCCCCC(=O)OCCOCCCC | inactive | inactive | inactive | inactive | inactive | inactive | inactive | inactive |  |  |
| NCCCC(N)(C(=O)O)C(F)F (stereo unspecified) | inactive | inactive | inactive | inactive | inactive | inactive | inactive | inactive |  |  |
| CCCCc1ccc2c(n1)[C@@H](c1ccc(OC)cc1C[C@H](C)C(=O)O)[C@H](C(=O)O)[C@H]2c1ccc2c(c1)OCO2 | inactive |  |  | inactive | inactive | inactive |  |  | inactive |  |
| C[N+](C)(C)CCCCCCCCCC[N+](C)(C)C | inactive |  | inactive | inactive | inactive |  |  |  | inactive |  |
| CCN(Cc1ccccc1)c1ccccc1 | inactive | inactive |  | inactive | inactive | inactive | inactive | inactive | 67.8 µM (active) |  |
| CN1CCC(=C2c3ccccc3CCc3cccnc32)CC1 |  | inactive |  | inactive | inactive |  | inactive | inactive | inactive | inactive |
